The values below come from PubChem BioAssay (NCI).

The panel holds about 83,000 compounds, 20% with a hit somewhere; the sample as a whole holds those more often.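 A percent growth of 40 corresponds to 60% growth inhibition; 0 means no net growth; -100 means all cells died. Active threshold: below 10.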 Unmarked numbers belong to inactive results. Calls of active or inactive are those of the source.

The test system of one experiment is HCC-2998 colon. The experiment is described as follows: NCI-60 one-dose screen, 48 h (100 = growth as untreated, 0 = no growth, -100 = all killed). Conditions: 10 µM unless noted.
As to `Clc1ccc(Nc2ncc(Cc3cccc(Cl)c3Cl)s2)cc1`, the growth is 101%. Consider `CCOC(=O)c1nnn(-c2no[n+]([O-])c2-c2ccc(OC)cc2)c1COc1cccc2cccnc12`, for which the growth is 55.4%. For the compound `NC(=O)c1ccccc1OCC(=O)Nc1ccc(Cl)c(Cl)c1`, the growth is 103%. Consider `C=C1CC[C@@H]2C(C)(C)[C@H](O)CC[C@@]2(C)[C@@H]1COc1ccc2ccc(=O)oc2c1`, for which the growth was 95.4%.

Turning to `O=S(Nc1ccccc1)c1ccc(Cl)cc1` (stereo not given), the growth is 95.4%. On the same count and under the same terms, then `COc1cccc(-c2cn3nc(-c4cn(C)c5ccccc45)sc3n2)c1`, with 93.5%; and `COc1cc2c(cc1-c1c(C)noc1C)ncc1nc(CN3CCOCC3)n([C@H](C)COC(F)F)c12`, with 32%.

For `CN1c2ccccc2S(=O)(=O)n2c(SCC(=O)Nc3nc4ccc(F)cc4s3)nnc21`, the growth is 128%.

As to `O=S(=O)(Nc1cc(Sc2nc3ccccc3s2)c(O)c2ccccc12)c1ccc2ccccc2c1`, the growth is 109%. Still for that read-out and setting: then `Cn1c(C#N)ccc1-c1ccc(F)c(NC(=O)c2ccc(F)cc2)c1`, with 90.5%.

Another experiment has as its system KM12 colon. The description is as above. The note with it: 10 µM unless noted.
`CN(C)CCCNC(=O)c1cncnc1Nc1ccc2c(ccn2Cc2cccc(F)c2)c1`: the growth was 98%.

Turning to `CCOC(=O)/C(=C(/C)NCC(C)C)c1cc(O)c(O)c2c(C)cc(=O)[nH]c12`, the growth is 61.5%.

As for `COc1ccc(Nc2ncc(C#N)c(NCCCNC(=O)C3CCC3)n2)cc1`, the growth is 64.2%.

For `C=C1SC(=Nc2ccccc2Cl)N(C(=O)c2sc3ccccc3c2Cl)C1(C)C`, the growth was 29%. The same measure, in the same setting: then `CN1CC(c2ccc(Br)cc2)C(C(=O)c2ccc(Br)cc2)C12C(=O)Nc1ccccc12` (stereo not given), with 75%; and `CC(C)Cc1nc(Nc2ccccc2)[nH]c(=O)c1C#N`, with 50.6%.

As for `CC(C)(C)c1ccc(S(=O)(=O)Oc2ccc(-c3sc4cc(OS(=O)(=O)c5ccc(C(C)(C)C)cc5)ccc4c3C(=O)c3ccc(OCCN4CCCCC4)cc3)cc2)cc1`, the growth is 95.5%.

As to `Nc1ncccc1O`, the growth was 100%. On the same count and under the same terms, then `COc1cc(C[C@H]2COc3cc(O)cc(O)c3C2=O)ccc1O`, with 24.7%.

For `CCN(CC)C(=O)CC1=C(C)/C(=C/c2[nH]c(-c3ccc[nH]3)cc2OC)N=C1C`, the growth is 13.9%. For `COc1ccc(C2CC(c3ccccc3)=NN2C(=O)c2cc(OC)c(OC)c(OC)c2)cc1O` (stereo not given), the growth was 26.3%. Still for that read-out and setting: under `C[C@@H]1CN(c2cnc(C(=O)Nc3cc(F)cc4cccnc34)cn2)C[C@H](C)N1` stands 83.4%.

In the case of `O=C(Nc1cc(Cl)ccc1O)c1ccccc1Nc1ccnc(C(F)(F)F)c1`, the growth was 7.26% (active).

Turning to `O=c1ccc2ccc(OCCN3CCCCC3)cc2o1`, the growth was 104%. Regarding `CC1(C)CC(=O)C2=C(C1)C(c1ccc(Cl)cc1)n1ncc(C#N)c1N2` (stereo not given), the growth is 110%. `CCOC(=O)C1=C(CCl)N(C)C(=O)NC1c1ccc2c(c1)OCO2` (stereo not given): the growth is 73.1%. Turning to `COc1ccc(-c2cc(C(=O)N3N=C(c4ccc(N)cc4)CC3c3ccc(Cl)cc3)c3ccccc3n2)cc1` (stereo not given), the growth is 20.7%. As to `Cn1cc(-c2csc(-c3cn(C)c4ccccc34)n2)c2cnccc21`, the growth is 26.6%. For the compound `CC(C)c1ccc2c(c1)CC[C@H]1[C@](C)(C(=O)OCC#CCN3CCCC3)CCC[C@]21C`, the growth is 81.4%. Still for that read-out and setting: under `Cc1cc(=O)n(C(=S)Nc2ccc(Cl)cc2)c2cc(O)ccc12` stands 102%. With `O=C1Nc2ccc(Cl)cc2/C1=C/c1ccc[nH]1`, the growth is 13.5%.

On to `COc1nc(/C=C\Nc2ccc3c(c2)OCCOCCOCCOCCO3)nc(OC)n1`, for which the growth is 101%. For the compound `CC1=C2CC/C(C)=C/CC[C@]3(C)O[C@H]3CC/C(C)=C/[C@H]2OC1`, the growth is 120%. Take `CCN1C(=O)N(CC)C2C1NN=c1s/c(=C\c3ccc(OC)cc3)c(=O)n12` (stereo not given): the growth is 10.5%. Turning to `Cc1nn(C)c2ncnc(N/N=C/c3cccc(O)c3O)c12`, the growth is 21.5%. As for `CC(C)C1C2=C(NCCN1C(=O)c1ccncc1)C(C)(C)N(Cc1ccccc1)C2=O` (stereo not given), the growth is 97.6%. The same measure, in the same setting: then `CN(C)c1ccc(C(=S)c2ccc(N(C)C)cc2)cc1`, with 47.2%; and `CSc1ccc(N2C(=N)C(=S)N(c3ccc(C)cc3)C2=O)cc1`, with 96.5%; and `CCOC(=O)C/C(=N\Nc1cc(=O)[nH]c2ccc(C)cc12)C(=O)OCC`, with 100%. The same measure, in the same setting: under `Clc1ccc(Nc2ncc(Cc3cccc(Cl)c3Cl)s2)cc1` stands 101%.
